From PubChem BioAssay
KinaseGlo FLuc: counter-screen: inhibitors of Kinase-Glo firefly luciferase. Kinase-Glo luciferase, ATP luminescence, 8 min. hit rate 0.28% among 200,000. Potency, µM (series often up to 38.3 µM), actives largely listed as inhibitors. Q27757. AID 1379; also: nearly all actives have a fitted effect of over 60% in size
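Inhibition of Kinase-Glo luciferase light generation was assessed at 10 uM ATP in pH 7.2 imidazole buffer, with luminescence measured after eight minutes at ambient temperature.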
ELG1 genotoxic: genotoxicity induction in ELG1-luciferase HEK293T cells | HEK293T ELG1-luciferase reporter, luminescence, 16 h | Potency, µM (top dose mostly 46 µM), most hits filed as activators | hit rate 1.3% among 330,000 | AID 504466; also: nearly all actives have a fitted effect of over 60% in size
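After overnight (16 hr) compound treatment at 37 °C, ELG1-luciferase HEK293T cells were lysed with ONE-Glo; luminescence quantified 30 min later at room temperature.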
FLuc modulator: firefly luciferase modulation, counter-screen for miR-21 project | Potency, µM (highest dose often 57.5 µM), hits mostly inhibitors | purified FLuc, Km substrates, luminescence inhibition | hit rate 6.9% among 360,000 | P08659; also: nearly all actives have a fitted effect of over 55% in size
Target sequence (P08659 whole entry, looked up): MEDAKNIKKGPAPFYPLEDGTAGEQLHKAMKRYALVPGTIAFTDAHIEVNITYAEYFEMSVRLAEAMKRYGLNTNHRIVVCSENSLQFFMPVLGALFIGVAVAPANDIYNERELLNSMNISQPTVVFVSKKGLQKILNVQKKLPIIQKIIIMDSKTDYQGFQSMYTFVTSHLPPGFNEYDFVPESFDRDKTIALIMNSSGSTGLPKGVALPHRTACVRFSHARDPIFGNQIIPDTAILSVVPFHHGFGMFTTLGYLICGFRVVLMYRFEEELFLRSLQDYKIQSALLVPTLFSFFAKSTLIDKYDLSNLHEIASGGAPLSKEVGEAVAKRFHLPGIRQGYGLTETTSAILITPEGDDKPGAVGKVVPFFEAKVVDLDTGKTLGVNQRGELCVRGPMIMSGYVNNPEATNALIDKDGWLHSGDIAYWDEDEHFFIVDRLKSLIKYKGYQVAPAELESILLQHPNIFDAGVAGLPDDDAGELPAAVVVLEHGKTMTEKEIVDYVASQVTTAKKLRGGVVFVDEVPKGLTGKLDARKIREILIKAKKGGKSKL
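Biochemical qHTS of compounds, final roughly 60 µM downward over six points, against 10 nM purified firefly luciferase using Km concentrations of substrates (10 uM D-luciferin, 10 uM ATP) in Tris acetate pH 7.5 buffer; luminescence output.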
Rab9 promoter act: Rab9 promoter activation; Huh7 Rab9 promoter-luciferase reporter, luminescence, 24 h; Potency, µM (series often up to 9.22 µM), actives largely listed as activators; hit rate 2.8% among 320,000; AID 485297; also: nearly all actives have a fitted effect of over 60% in size
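Luminescence from Amplite-detected luciferase (10 minutes, ambient) reports Rab9 promoter activation. Before that, stable Rab9-luciferase Huh7 cells (1500/well, reduced-serum OP-MEM I plus 10% FBS) were exposed to compound for 24 hours at 37C.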
NPC1 promoter act: activators of NPC1 promoter. Huh7 NPC1 promoter luciferase reporter, 24 h. Potency, µM (doses to about 9.22 µM), usual class: activators. hit rate 2.4% among 320,000; also: nearly all actives have a fitted effect of over 60% in size
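Stable NPC1-promoter luciferase Huh7 line; cpd (DMSO) 24 h, 37 °C, 5% CO2; Amplite luciferase reagent 10 min RT; luminescence readout. qHTS format.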
SMN2 splice up: increases expression of the SMN2 splice variant | HEK293 SMN2-luciferase splicing reporter, luminescence, 30-36 h | Potency, µM (titrated, usually from 46.1 µM), actives largely listed as activators | hit rate 2.8% among 210,000; also: nearly all actives have a fitted effect of over 55% in size
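HEK293 cells carry an SMN2 […]–luciferase reporter in which exon 7 inclusion puts luciferase in frame. Cells were plated 10-12 h before compound addition, then incubated 30-36 h at 37C. ONE-Glo luminescence was read; sodium butyrate at 4.5 mM final served as control.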
Numbers stand for hits; – = inactive; ? = inconclusive; · = not tested or not shown; [ ] = dose if it differs, or a comment. In the library only some 7.4% were active in any assay of this set; here they are far more common. Calls follow the shape of the dose curve; as a rule, active = well fitted curve in the direction sought with a large enough effect; inconclusive = small, poorly fitted or top-dose-only effect, or another doubt; inactive = no such curve, though single readings can be large; an effect the other way counts as inactive or inconclusive.

SMILES	KinaseGlo FLuc	ELG1 genotoxic	FLuc modulator	Rab9 promoter act	NPC1 promoter act	SMN2 splice up
CCc1ccc(C(=O)/C=C/c2cnn(C)c2C)s1	–	13µM	0.6µM	3.5µM	4µM	13µM
CCCCCOC(=O)Nc1nnc(CCCCC)s1	–	–	–	–	–	–
O=C(CSc1nncc2ccccc12)Nc1ccccc1	·	–	16.9µM	–	–	·
COc1cc(NC(=O)CC(c2cccs2)N2Cc3ccccc3C2=O)cc(OC)c1OC (stereo unspecified)	·	·	–	·	·	·
Cc1cccc(Cc2c(C)nc3nc(SCc4ccccc4F)nn3c2C)c1	·	·	–	·	·	·
O=C(Nc1ccc2c(c1)oc1ccccc12)c1cccnc1	–	–	6µM	?	?	–
CN1CCc2c(sc3c2C(=O)NC(c2ccccc2)N3)C1 (stereo unspecified)	–	–	?	–	–	–
CC(=O)Nc1ccc(S(=O)(=O)Nc2cc(C)ccn2)cc1	–	–	–	–	–	–
NC(=O)c1ccccc1-c1noc(-c2ccccc2F)n1	·	·	17µM	?	?	·
O=C(O)CN1C(=O)/C(=C\C(Br)=C\c2ccccc2)SC1=S	·	?	9.5µM	–	–	·
COc1cccc2c1ncc1c(-c3ccc(C)cc3)nn(-c3ccc(F)cc3)c12	·	·	–	·	·	·
O=C(Nc1nnc(N2CCCCCC2)s1)Nc1ccccc1C(F)(F)F	·	·	?	·	·	–
Cc1cc(C(=O)CN2C(=O)c3ccccc3C2=O)c(C)n1Cc1cccs1	–	?	0.85µM	0.4µM	0.5µM	14µM
O=C(CSc1nnc(NC(=O)c2cccc(F)c2)s1)NC1CCCC1	·	–	6µM	–	–	·
COc1cccc(NC(=O)C2COc3ccccc3O2)c1 (stereo unspecified)	·	?	26.9µM	–	?	·
Cc1cc(C(=O)COC(=O)c2ccc[nH]c2=O)c(C)n1-c1ccccc1	–	0.82µM	1.7µM	0.28µM	0.32µM	2.5µM
CN(C)S(=O)(=O)c1ccc(C(=O)Nc2ccccc2C(=O)O)cc1	–	–	12µM	–	–	–
Cc1ccc(CCNC(=O)c2cn(C)c3ccc(S(=O)(=O)N(C)C4CCCCC4)cc3c2=O)cc1	·	·	–	·	·	–
CCOC(=O)Nc1ccc2c(c1)N(C(=O)N1CCN(C)CC1)c1ccccc1CC2	–	–	?	–	–	·
O=C(NC(=S)Nc1c(F)cc(F)cc1Br)c1ccc2c(c1)OCCO2	–	–	–	–	–	–
c1ccc2c(c1)c1ccccc1n2Cn1c2ccccc2c2ccccc21	–[7.66 µM]	·	·	·	·	–[9.22 µM]
O=C(O)c1cccc(Nc2nc(-c3cc4ccccc4oc3=O)cs2)c1	·	?	6µM	?	2.8µM	·
CCOc1ccccc1NC(=O)C(C)n1nnc2sc3c(c2c1=O)CCCC3 (stereo unspecified)	·	·	–	·	·	–
Cc1cc(/C(N)=N/OC(=O)c2ccc(Cl)cc2)no1	·	11.6µM	1.51µM	3.16µM	3.55µM	·
CCOc1cc(/C=C/c2cc(C(=O)O)c3ccccc3n2)ccc1O	–	–	4.26µM	–	–	–
SMILES	KinaseGlo FLuc	ELG1 genotoxic	FLuc modulator	Rab9 promoter act	NPC1 promoter act	SMN2 splice up
CC(=O)c1ccc(NC(=O)/C(Cl)=C/c2ccccc2)cc1	–	8.2µM	0.95µM	4µM	3.5µM	?
CCn1c(C(=O)NCc2cc(Br)ccc2OC)cc2oc3ccccc3c21	·	·	–	·	·	–
O=C(O)c1ccccc1NC(=O)N1c2ccccc2Sc2ccccc21	·	·	?	·	·	–
CCCCOc1ccc(C(=O)NCCc2cccs2)cc1	–	?	7.6µM	1.8µM	4µM	13µM
COc1cccc(NC(=O)c2ccc(C(=O)c3ccccc3)o2)c1	–	–	6.7µM	?	?	20µM
Cc1ccc(NCc2nc3ccccc3n2CCOc2ccccc2)cc1	–	?	8.5µM	2.5µM	4.5µM	–[1.84 µM]
COC(=O)COc1cccc(NC(=O)c2ccc(C)cc2)c1	–	–	12µM	–	–	–
COc1cc(C2CC(=O)Nc3c2c(=O)n(C)c2ncnn32)cc(OC)c1OC (stereo unspecified)	·	·	–	·	·	–
CCCCOC(=O)c1ccc(OC(=O)c2sc3ncn(Cc4cccc(F)c4)c(=O)c3c2C)cc1	·	·	–	·	·	·
CC1C/C(=C/c2cccs2)C(=O)/C(=C/c2cccs2)C1 (stereo unspecified)	–	–	?	–	–	–
Cc1cc(N2CCC(C)CC2)nc2cccc(O)c12	–	–	24µM	–	–	–
Cc1cccc(C(=O)Nc2ccc3ccccc3c2)c1	·	?	2.4µM	0.63µM	?	·
CC(=O)C1=C(c2ccc(Cl)cc2)N(C(C)=O)n2c(nnc2C2CCCCC2)S1	·	·	–	·	·	·
CCN(CC)S(=O)(=O)c1ccc(N2CCOCC2)c(NC(=O)c2[nH]c(C)c(C(C)=O)c2C)c1	·	10µM	·	·	·	·
NC(=O)Cn1c(=O)n(CCCCCC(=O)NCc2ccccc2Cl)c(=O)c2sccc21	·	·	–	·	·	–
COc1ccc(-c2cn3c(n2)CCC3)cc1	–	?	13.5µM	1.58µM	2.51µM	12.6µM
O=C(O)c1ccc2c(c1)C(=O)N(c1cccc(C(=O)/C=C/c3ccccc3)c1)C2=O	–	–	2.7µM	–	–	·
Nc1nc2c(s1)CCc1c-2cnn1-c1ccccc1	–	–	6.7µM	?	0.79µM	11µM
COc1cc(/C=N/Nc2ccccc2)ccc1O	·	?	15µM	–	–	·
CN(/N=C\c1ccccc1O)c1ccc2ccccc2n1	–[7.66 µM]	·	·	·	·	–[9.22 µM]
O=C(Nc1nc2c(F)cc(F)cc2s1)c1ccco1	·	?	4.8µM	0.45µM	0.71µM	·
Cc1cc(Br)cc2c(C(=O)NCC3CCCO3)cc(-c3ccccc3)nc12 (stereo unspecified)	·	?	1.3µM	–	–	·
Cc1ccnc(Nc2nc(-c3ccc(F)cc3)cs2)c1	·	?	0.849µM	2.51µM	1.78µM	·
Cc1cccc(OCC2=NS(=O)(=O)c3ccccc3N2)c1	–	–	19µM	–	–	–
CCc1sc(C(=O)Nc2nc(C)cs2)cc1C	·	?	1.9µM	?	1.3µM	·
COc1ccc(NC(=O)COC(=O)C2CC3C=CC2C3)cc1 (stereo unspecified)	–	–	17µM	–	–	–
C/C(=N/NC(=O)c1ccco1)c1cccnc1	–	–	–	–	–	–
CC(C#Cc1ccc2c(c1)COc1c3ccccc3nn1-2)OC(C)(C)C (stereo unspecified)	·	–	11µM	?	?	·
CSCC(=O)N1CCc2ccc(NC(=O)c3ccccc3Cl)cc2C1	·	?	17µM	?	?	·
